# Reference: PubChem BioAssay (NCI)
# About 83,000 compounds went through this panel and 20% of them were active in at least one assay; those are over-represented in the sample as a whole.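 Plates (96-well) were seeded with cells, treated with compound at one concentration, and incubated for 48 hours before percent growth was determined.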 Values without a mark were called inactive. Activity calls are given as the source filed them.
# Tested on: SK-OV-3 ovarian
# Experiment: NCI-60 one-dose screen, 48 h (100 = growth as untreated, 0 = no growth, -100 = all killed)
# Details: 10 µM unless noted
# Experimental: Growth inhibition of the SK-OV-3 human tumor cell line is measured as a screen for anti-cancer activity. Cells are grown in 96 well plates and exposed to the test compound for 48 hours. Compounds are tested at a single concentration, which is 10^-5 M for most compounds. The reported endpoint is percent growth (GI% or GIPRCNT), where numbers from 0 - 100% represent growth inhibition, and numbers from -100% - 0 represent cell death. For example, a value of 40 represents 60% growth inhibition. A value of 0 means no net growth occurred over the course of the experiment. A value of -40 indicates 40% of cells at the beginning of the experiment died by the end of the experiment. A value of -100 means all cells are dead at the end of the experiment.
# NCI-60 Human Tumor Cell Lines Screen was performed using the standard one-dose NCI protocol, which is described in more detail at https://dtp.cancer.gov/discovery_development/nci-60/default.htm.
# Compounds with GIPRCNT values below 10 were considered active. Activity score was based on GIPRCNT using the following formula: […]
# Score is 0 for GIPRCNT values of 100 or above, 50 for GIPRCNT values of 0, and 100 for GIPRCNT values of -100.
row,SMILES,growth
1,O=C1OC(c2ccc(Cl)c(Cl)c2)=C/C1=C/c1cccc([N+](=O)[O-])c1,96.5%
2,COc1ccc(/C=C/C(=O)NCC(C)O)cc1 (stereo not given),87.8%
3,COc1ccc2c(c1)c(-c1nc(-c3c[nH]c4ncccc34)cs1)cn2C,63.9%
4,O=[N+]([O-])c1ccc(N/N=C(\C(=N/Nc2ccc([N+](=O)[O-])cc2[N+](=O)[O-])c2ccccc2)c2ccccc2)c([N+](=O)[O-])c1,106%
5,Fc1ccc(Nc2nc(Nc3ccc(-c4nc5ccccc5[nH]4)cc3)nc(N3CCCC3)n2)cc1,75.1%
6,CC1(C)C=CC[C@]2(C)[C@H]3CC[C@@H]4[C@H]5[C@H](C(=O)/C=C/c6cccnc6)CC[C@]5(CO)CC[C@@]4(C)[C@]3(C)CC[C@@H]12,-46.6% (active)
7,Cc1cccc2c1NC(=O)[C@@]21[C@H](C(=O)c2ccccc2)[C@]2(C(=O)Nc3ccccc32)[C@H]2CCCN21,11.1% [100 µM]
8,COc1ccc(-c2nc3c(c(C)nn3-c3ccc(F)cc3)c(=O)[nH]2)cc1,31.5%
9,O=C(NCN1C(=O)c2cccc3cccc(c23)C1=O)N1CCC(Cc2ccccc2)CC1,91.3%
10,c1cc(N2CCCC2)c2nc(-c3[nH]ncc3Nc3ncnc4[nH]ccc34)[nH]c2c1,-8.07% (active)
11,CC(=O)c1c(C)[nH]c(-c2nc3ccc(N4CCN(C)CC4)cc3[nH]2)c1-c1ccc2c(c1)OCCO2,28.7%
12,COc1cccc(-c2nn(-c3ccccc3)cc2-c2ccnc(NCCNS(=O)(=O)c3ccccc3)c2)c1,43.3%
13,Cn1cc(-c2nc(-c3c[nH]c4ncccc34)cs2)c2cc(F)ccc21,55.9%
14,Cc1ccc(Cc2cnc(NC(=O)/C=C/c3cccc(C)c3)s2)cc1,15.7%
15,COc1ccc(-c2nc3ncccn3c2-c2nc3ccc(Br)cc3[nH]2)cc1,105%
16,CCc1ccc(-c2ccc(Nc3ccccc3)nn2)cc1S(N)(=O)=O,96.8%
17,C=C(C)[C@@H]1CC[C@]2(C(=O)N3CCN(C)CC3)CC[C@]3(C)[C@H](CC[C@@H]4[C@@]5(C)C/C(=C/c6ccc(C(F)(F)F)cc6)C(=O)C(C)(C)[C@@H]5CC[C@]43C)[C@@H]12,101%
18,Nc1c(C(=O)Nc2c(Cl)cccc2Cl)sc2nc3c(cc12)C(=O)CCC3,32.2%
19,O=C1C(Cl)=C(Nc2ccc(S(=O)(=O)c3ccc(NC4=C(Cl)C(=O)c5ccccc5C4=O)cc3)cc2)C(=O)c2ccccc21,78.9%
20,C=C(C)[C@@H]1CC[C@]2(CN)CC[C@]3(C)[C@H](CC[C@@H]4[C@@](C)(CCCN)[C@H](C(=C)C)CC[C@]43C)[C@@H]12,107%

row,SMILES,growth
1,CCCCC/C(=C\c1ccccc1)C1OC(C)C(C)O1 (stereo not given),96.7%
2,C=C(C)[C@@H]1CC[C@]2(C(=O)N3CCCNCC3)CC[C@]3(C)[C@H](CC[C@@H]4[C@@]5(C)CCC(=O)C(C)(C)[C@@H]5CC[C@]43C)[C@@H]12,106%
3,c1csc(-c2nc(-c3cc4ccccc4c(N4CCOCC4)n3)cs2)c1,99.5%
4,Cn1cc(-c2csc(-c3c[nH]c4ccccc34)n2)c2cccnc21,28.9%
5,Fc1ccc2c(c1)c(-c1nc(-c3c[nH]c4ncccc34)cs1)cn2CCCN1CCCCC1,94.4%
6,COC(=O)[C@]12CC[C@@H](C)[C@H](C)[C@@H]1C1=CC[C@@H]3[C@@]4(C)C[C@@H](OC(C)=O)[C@H](O)[C@@](C)(COC(C)=O)[C@@H]4[C@H](O)C[C@@]3(C)[C@]1(C)CC2,-81.5% (active)
7,Cc1nc([P+](c2ccccc2)(c2ccccc2)c2ccccc2)c(Sc2sc(-c3ccccc3)nc2[P+](c2ccccc2)(c2ccccc2)c2ccccc2)o1,-12.2% (active)
8,CCNCCCn1c2c(c3ccc([N+](=O)[O-])cc3c1=O)C(=O)c1cc(OC)cnc1-2,-25.3% (active)
9,O=C1c2ccccc2NC(c2cn(-c3ccccc3)nc2-c2cccs2)N1Cc1ccccc1 (stereo not given),84%
10,Cc1ccsc1-c1ccc2c(c1)COC2(CCCN(C)C)c1ccc(F)cc1 (stereo not given),79.1%
11,Oc1cc(/C=C/c2nc(N3CCOCC3)c3cc(Cl)c(Cl)cc3n2)cc(O)c1O,105%
12,COc1ccc(/C=C/C(=O)NCCO)cc1,94.2%
13,Cn1cc(-c2nc(-c3c[nH]c4ncccc34)cs2)c2cc(Cl)ccc21,71.7%
14,Cc1ccc(Sc2sc(-c3ccccc3)nc2[P+](c2ccccc2)(c2ccccc2)c2ccccc2)cc1,-22.5% (active)
15,C#CCn1c2c(c3ccccc31)C[C@]1(C)[C@H]3CC[C@@H]4[C@@H]5C(=CCC[C@H]5C(=C)C)CC[C@@]4(C)[C@]3(C)CC[C@H]1C2(C)C,108%
16,O=C(O)c1cccc2c1Cc1cc([N+](=O)[O-])ccc1-2,107%
17,CCCCC[C@H]1CC=C2C(=O)C=C[C@@H]2CC=CCCCC(=O)O[C@@H](CCCCC)CC=C2C(=O)C=C[C@@H]2CC=CCCCC(=O)O[C@@H](CCCCC)CC=C2C(=O)C=C[C@@H]2CC=CCCCC(=O)O1,36.7% [8.75 µM]
18,O=c1c2sc3ncc(Br)cc3c2ncn1-c1cccc(Cl)c1,67.6%
19,O=C(O)c1cccc2c1-c1ccc(Cl)cc1C2,117%
20,Oc1ccc(CCC2CCCC(CCc3ccc(OCCF)cc3)N2)cc1 (stereo not given),96%
